# FUS yeast rescue = qHTS for Suppressors of FUS Proteinopathy: Primary screen using FUS-linked yeast assay; S. cerevisiae FUS-expressing, growth rescue, OD600, 24 h; Potency, µM (top dose mostly 76.6 µM), most hits filed as activators; 0.24% of 390,000 active; also: nearly all actives have a fitted effect of over 55% in size
#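 Absorbance at 600 nm, taken 24hr after compound addition, measured rescue of FUS-yeast growth at 30C. Induction used 2% galactose with seeding at OD 0.005. Controls: CP55940 from 92uM final, DMSO only.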
# Abeta yeast res = qHTS for compounds that reverse cellular toxicity of Amyloid beta (A-beta) peptide in yeast: Primary Screen | yeast expressing A-beta42, growth rescue, OD600, 48 h; response scale: 0% DMSO, 100% iron-clioquinol control | Potency, µM (titrated, usually from 46.1 µM), most hits filed as activators | 0.063% of 410,000 active | AID 1347071, 2019; also: nearly all actives have a fitted effect of over 55% in size
#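 Yeast A-beta toxicity model in growth medium with pinned compounds, 48 h at 30 C; growth read as absorbance at 600 nm. Normalized to FeCl3/clioquinol equimolar mix (positive) and DMSO (negative).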
# aSyn yeast inh = qHTS of alpha-syn Inhibitors; Yeast expressing alpha-synuclein, growth rescue, BacTiter-Glo, 24 h; AID 652106, 2013; Potency, µM (doses to about 46.1 µM), most hits filed as activators; 0.14% of 370,000 active; also: nearly all actives have a fitted effect of over 65% in size
#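 Galactose-induced alpha-syn yeast (OD600=0.02, raffinose-pregrown) + pinned cpd, 24 hr, 30 deg C; growth by BacTiter-Glo luminescence. Growth restoration scores as activation.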
# Mito fusion yeast = qHTS Assay for Small Molecule Inhibitors of Mitochondrial Division or Activators of Mitochondrial Fusion | S. cerevisiae fusion-defective mutant growth rescue, CellTiterGlo 48 h | Potency, µM (doses to about 46.1 µM), usual class: activators | 0.23% of 320,000 active | AID 485298, 2010; also: nearly all actives have a fitted effect of over 45% in size
#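 Read-out: ATP-based luminescence (CellTiterGlo, 10 min ambient) reporting growth of fusion-defective ts yeast after 48 hours at 37C on glycerol/ethanol YPEG medium in the presence of compound.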
# TDP-43 yeast inh = qHTS of TDP-43 Inhibitors; TDP-43 expressing yeast growth rescue, BacTiter-Glo, 24 h; Potency, µM (titrated, usually from 46.1 µM), most hits filed as activators; 1.8% of 410,000 active; also: nearly all actives have a fitted effect of over 50% in size
#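 Yeast expressing TDP-43 (pregrown in raffinose, seeded at OD600=0.02 in galactose medium) exposed to compounds 24 hr at 30 deg C. Growth read by BacTiter-Glo luminescence; rescue of toxicity appears as increased signal.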
# Hits are given with their value; - = inactive; ? = inconclusive; . = not tested or not shown; ! = repeats disagree. In the library only some 2.2% were active in any assay of this set; here they are far more common. Calls follow the shape of the dose curve; as a rule, active = well fitted curve in the direction sought with a large enough effect; inconclusive = small, poorly fitted or top-dose-only effect, or another doubt; inactive = no such curve, though single readings can be large; an effect the other way counts as inactive or inconclusive.
SMILES,FUS yeast rescue,Abeta yeast res,aSyn yeast inh,Mito fusion yeast,TDP-43 yeast inh
CC(C)Oc1cc(-n2c(=S)[nH]c3ccccc3c2=O)c(Cl)cc1Cl,-,-,-,-,10µM
CCC(C)NC(=O)c1c(N)n(CCCOC)c2nc3ccccc3nc12 (stereo not given),-,-,-,?,25µM
CC(=O)O/C(=C1\CC2C3CC=C4CC(OC(C)=O)CCC4(C)C3CCC2(C)C1=O)C(F)(F)F (stereo not given),.,-,13µM,.,?
C=C1C=C(C(F)F)n2ncc(C(=O)NCc3ccccc3F)c2N1,.,.,-,.,.
O=Cc1c(NCc2ccc(Cl)cc2)c2ccccc2[nH]c1=O,-,-,-,-,?
CC1(C)N([O])C(c2ccc(C(=O)O)cc2)=[N+]([O-])C1(C)C,.,.,-,.,.
COc1ccc(-n2c(/C=C\c3ccccc3F)nc3ccccc3c2=O)c(OC)c1,?,?,.,.,35µM
CC(=O)O[C@H]1CC[C@@]2(C)C(=CC[C@@H]3[C@@H]2CC[C@]2(C)C(=O)CC[C@@H]32)C1,-,-,?,14µM,?
O=C(Nc1ccccn1)NC12CC3CC(CC(C3)C1)C2,-,-,-,-,3.2µM
N[C@@H](Cn1ccc(=O)[nH]c1=O)C(=O)O,.,.,-,-,.
Cc1c(C)c2c(OCC(=O)N[C@@H](C)C(=O)O)cc3c(c2oc1=O)CCC(C)(C)O3,-,-,-,-,?
O=C(C(=O)N1CCOCC1)c1cn(CCCOc2ccccc2)c2ccccc12,-,-,-,-,-
COc1cc2c(cc1O)CC[C@@H]1[C@@H]2CC[C@]2(C)[C@@H](O)CC[C@@H]12,-,-,-,21µM!,?
CC(C)(C)C(=O)O[C@H]1CC[C@@]2(C)C(=CC(=O)C3C2CC[C@]2(C)C(=O)CCC32)C1 (stereo not given in full),-,-,-,.,-
Cc1ccc([C@H]2C[C@@H](O)[C@H](n3cc(COC(=O)c4ccccc4)nn3)CN2CC2CCCCC2)cc1,-,-,-,.,?
O=C(CNC(=O)c1ccc(Br)cc1)Nc1ccc(Br)cc1C(=O)c1ccccc1,-,-,-,18µM,-
N#Cc1ccc(C(=O)N2CCN(c3nc4ccc(F)cc4s3)CC2)cc1,-,-,.,.,?
CCC(=O)Nc1ccc(C(=O)NNC(=O)c2cc([N+](=O)[O-])cc([N+](=O)[O-])c2)cc1,-,-,-,-,-
COc1ccccc1-n1c(/C=C/c2ccccc2)nc2ccccc2c1=O,-,-,.,.,-
CCC(=NCCO)c1c(O)n(C2CCCCC2)c(=O)[nH]c1=O,-,-,-,-,-
COC(=O)C1=C(c2ccc(-c3ccccc3)c(F)c2)C[C@@H]2CC[C@H]1N2C(=O)NC1CC1,-,-,-,?,20µM
COC(=O)C1=C(c2ccc(Cl)c(C(F)(F)F)c2)C[C@@H]2CC[C@H]1N2C(=O)NCCOc1ccc(OC)cc1,?,-,?,-,11µM
C=CCOC(=O)COc1cc(C)cc2oc(=O)c3c(c12)CCC3,?,-,-,-,14µM
Cc1cccc(-n2c(/C=C/c3cccc4ccccc34)nc3ccccc3c2=O)c1,-,-,.,.,35µM
C[C@]12CC[C@H]3C(=CCc4cc(O)ccc43)[C@@H]1CCC2=O,-,-,-,-,10µM
SMILES,FUS yeast rescue,Abeta yeast res,aSyn yeast inh,Mito fusion yeast,TDP-43 yeast inh
CCCCn1c(NC(=O)c2ccc(Br)o2)c(C(=O)OCC)c2nc3ccccc3nc21,-,-,-,8.9µM,-
Clc1ccc2c(c1)C(c1ccccc1Cl)=NCc1nnc(N3CCN(CCOc4ccccc4)CC3)n1-2,?,-,-,13µM,-
O=C(Nc1ccc(Br)cc1C(=O)c1ccccc1)c1ccccc1,-,-,.,.,-
Clc1ccc(C(Cn2ccnc2)OCc2csc3c(Cl)cccc23)c(Cl)c1 (stereo not given),-,-,?,3.5µM,-
C[C@]12CC[C@H]3[C@@H](CCC4=CC(=O)CC[C@@]43C)[C@@H]1CC[C@@H]2O,-,-,-,.,?
CC(=O)[C@H]1CCC2C3CC=C4C[C@@H](OS(=O)(=O)O)CC[C@]4(C)C3CC[C@@]21C (stereo not given in full),.,.,?,-,.
CC(=O)OCC12CC(OC(=O)CC(C)C)C(C)=CC1OC1C(O)C(OC(C)=O)C2(C)C12CO2 (stereo not given),.,-,?,.,1.8µM
CC1(C(=O)O)CCCC2(C)c3cc(O)ccc3CCC12 (stereo not given),-,-,-,.,-
COC(=O)C1=C(c2ccc(-c3ccccc3)c(F)c2)C[C@@H]2CC[C@H]1N2C(=O)NC(C)C,?,-,-,?,?
CC(=O)c1cn(CCCOc2ccccc2)c2ccccc12,-,-,-,?,11µM
COC(=O)[C@]1(C)C[C@H]1[C@H](NP(=O)(c1ccccc1)c1ccccc1)c1ccccc1,-,-,-,-,-
CCc1cc2c(cc1-c1csc(C/C(N)=N/O)n1)C(C)(C)CCC2(C)C,-,-,-,.,22µM
Clc1ccc2c(c1)C(c1ccccc1Cl)=NCc1nnc(N3CCN(CCSc4ccccc4)CC3)n1-2,.,-,-,-,-
CCN(CC)C(=O)c1ccc2c(c1)C1C(Cl)C(Sc3ccccc3[N+](=O)[O-])CC1C(C(=O)O)N2 (stereo not given),40µM,-,-,-,-
c1ccc(CCCN2CCN(CCOC(c3ccccc3)c3ccccc3)CC2)cc1,-,-,-,7.3µM,-
CCC(=NCc1ccc2c(c1)OCO2)c1c(O)n(C2CCCCC2)c(=O)[nH]c1=O,-,-,-,?,20µM
COc1ccc(N2C(=O)CC(N3CC=C(c4ccccc4)CC3)C2=O)cc1 (stereo not given),-,-,?,-,22µM
Cc1ccccc1NC(=O)Oc1cccc(OC(=O)c2ccccc2)c1,-,-,-,-,?
COc1cccc(C(C)(O)c2nc(-c3cccc(F)c3)cs2)c1 (stereo not given),-,?,-,.,?
COc1ccc(-c2nc(CSCC(=O)N3CCN(c4ccc(F)cc4)CC3)c(C)o2)cc1,?,-,.,.,?
CN(C(=O)CNC(=O)OCc1ccccc1)c1ccc(Br)cc1C(=O)c1ccccc1Cl,.,-,-,13µM,-
CN(CC(=O)NC1CCCC1)S(=O)(=O)c1cccc(Cl)c1,-,-,-,.,?
COCCCn1c(N)c(C(=O)Nc2ccccc2)c2nc3ccccc3nc21,-,-,-,?,-
N#Cc1cc(NC(=O)c2ccc(Cl)cc2)ccc1Sc1ccccc1,-,-,-,.,-
C=C[C@@H]1C[C@@]1(C)[C@@H](NP(=O)(c1ccccc1)c1ccccc1)c1ccccc1,-,-,-,18µM,-
